From PubChem BioAssay (NCATS) come the findings set out here.

Molecules are shown by their SMILES. Several values for one entry are separate records, joined by “and”; a condition that tells them apart may be missing. Equal entries are not always repeated. Inconclusive results are not listed. Activity calls are given as the source filed them. The call rests on the fitted dose curve; in most records, active means well fitted activation curve with a large enough effect; inconclusive means small, poorly fitted or top-dose-only effect; inactive means no such curve, though single readings can be large or run the other way.
Potency means the concentration at half of the fitted maximal effect.

Chain of Cellular tumor antigen p53 (Homo sapiens) (P04637 whole entry, looked up): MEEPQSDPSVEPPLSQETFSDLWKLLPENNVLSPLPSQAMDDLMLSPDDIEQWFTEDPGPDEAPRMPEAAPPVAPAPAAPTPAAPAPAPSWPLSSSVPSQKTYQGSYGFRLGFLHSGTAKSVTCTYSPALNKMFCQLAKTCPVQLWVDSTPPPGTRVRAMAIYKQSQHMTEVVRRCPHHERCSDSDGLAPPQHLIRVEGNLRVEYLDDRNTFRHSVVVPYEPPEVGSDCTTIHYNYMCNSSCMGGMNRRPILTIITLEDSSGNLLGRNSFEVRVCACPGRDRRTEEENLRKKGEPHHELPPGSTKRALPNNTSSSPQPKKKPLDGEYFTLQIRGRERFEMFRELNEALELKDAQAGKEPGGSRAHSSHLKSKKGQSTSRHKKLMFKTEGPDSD

The experiment concerns the target Cellular tumor antigen p53 (Homo sapiens) (UniProt P04637). Kind of experiment: Primary qHTS for small molecule compounds that upregulate eGFP-tagged delta133p53alpha (in N-terminal) cells. (AID 2060322). Further: nearly all actives have a fitted effect of over 75% in size.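 On activation: cells pre-induced with doxycycline then dosed without doxycycline; series mostly up to about 56 µM; 0% = DMSO vehicle and 100% = reference activator.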 To be noted: NCI-H358 eGFP-delta133p53alpha fluorescence, 24 h; activation: active compounds read high. Summed up: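 NCI-H358 cells pre-induced 24 h with 10 ng/ml doxycycline for eGFP-delta133p53alpha, plated dox-free and exposed 24 h at 37C to titrated compounds. Fixed, Hoechst-stained; gated GFP peak intensity by laser scanning cytometry, normalized to DMSO (0%) and 57.5 uM 5-azacytidine (100%).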
In general terms: In qHTS, concentration-response curves come from the screen itself.
For the molecule `Nc1nc(Cl)nc2c1ncn2[C@@H]1O[C@H](CO)[C@@H](O)[C@H]1F`, the activation is -22.8% (inactive).

In the case of `N[C@@H](CSCCCO)C(=O)O`, the activation was -10% (inactive).

On to `CC=C1C2C=C(C)CC1(N)c1ccc(=O)[nH]c1C2` (configuration not stated), for which the activation was -14.9% (inactive).

In the case of `CCC(=O)O[C@]1(C(=O)COC)[C@@H](C)C[C@H]2[C@@H]3CCC4=CC(=O)C=C[C@]4(C)C3(F)[C@@H](O)C[C@@]21C` (some centres not stated), the activation was -4.18% (inactive).

Regarding `O=C(Nc1ccc(Cl)cc1)Nc1ccc(Cl)c(Cl)c1`, the activation was 0.565% (inactive).

For `COC(=O)[C@@H]1[C@H]2C[C@@H]3c4[nH]c5ccccc5c4CCN3C[C@@H]2CC[C@@H]1O`, the activation was 21.4% (inactive).

For the molecule `CC(=O)N(c1onc(C)c1C)S(=O)(=O)c1ccc(N)cc1`, the activation was -0.565% (inactive).

On to `CN(C/C=C/C#CC(C)(C)C)Cc1cccc2ccccc12`, for which the activation was -0.565% (inactive).

On to `C[C@@H]1CC[C@@]2(OC1)O[C@H]1C[C@H]3[C@@H]4CC[C@H]5C[C@@H](O)CC[C@]5(C)[C@H]4CC(=O)[C@]3(C)[C@H]1[C@@H]2C`, for which the activation is -17.6% (inactive).

For the molecule `COCc1c(C(C)C)nc(C(C)C)c(/C=C/[C@@H](O)C[C@@H](O)CC(=O)O)c1-c1ccc(F)cc1`, the activation is 27.7% (inactive).

For `CC[C@H]1CN2CCc3cc(OC)c(OC)cc3[C@H]2C[C@@H]1C[C@@H]1NCCc2cc(OC)c(OC)cc21`, the Potency was 1.37 µM (active).

Consider `O=C(CCN1CCN(CCO)CC1)N1c2ccccc2Sc2ccc(C(F)(F)F)cc21`, for which the activation is -5.08% (inactive).

With `OCC(CO)N[C@H]1C[C@](O)(CO)[C@@H](O)[C@H](O)[C@H]1O`, the activation was -11.7% (inactive).

`N[C@@H](C(=O)N[C@@H]1C(=O)N2C(C(=O)O)=C(Cl)CS[C@H]12)c1ccccc1`: the activation was -19.2% (inactive) and 26.9% (inactive).

As for `O=C1CC2(CCCC2)CC(=O)N1`, the activation is -7.34% (inactive).

Consider `C[C@H](N)[C@H](O)c1cccc(O)c1`, for which the activation is -7.53% (inactive).

As to `N[C@H](C(=O)O)[C@@H](O)c1ccc(O)c(O)c1`, the activation was 5.02% (inactive).

In the case of `C[C@@H]1[C@H](O)[C@@H](C)C=CC=CC=CC=CC=CC=CC=C[C@H](O[C@@H]2O[C@H](C)[C@H](O)[C@H](N)[C@@H]2O)C[C@@H]2O[C@](O)(C[C@@H](O)C[C@@H](O)[C@H](O)CC[C@@H](O)C[C@@H](O)CC(=O)O[C@H]1C)C[C@H](O)[C@@H]2C(=O)O`, the activation is -1.15% (inactive).

`CC(C)CN(C[C@@H](O)[C@H](Cc1ccccc1)NC(=O)O[C@H]1CO[C@H]2OCC[C@H]21)S(=O)(=O)c1ccc(N)cc1`: the activation was 22.9% (inactive).

As to `COc1cc(NS(=O)(=O)c2ccc(N)cc2)ncn1`, the activation is -5.86% (inactive).

In the case of `CN(C)CCOc1ccc(-c2nc(-c3ccc4c(c3)CCC4=NO)c(-c3ccncc3)[nH]2)cc1`, the activation was -18.7% (inactive).

For the molecule `CC(=O)Oc1cccc(C)c1`, the activation was -28.8% (inactive).

As for `CC(=O)Nc1cccc(O)c1`, the activation is -4.18% (inactive).

Consider `CCCCC(CC)COC(=O)c1ccccc1C(=O)O` (configuration not stated), for which the activation is -12.6% (inactive).

As for `O=C1NC(=O)C(=Cc2ccc(-c3ccc(F)cc3)o2)S1`, the activation was -1.63% (inactive).

On to `O=C1NC(=O)C(=Cc2ccc3c(c2)OC(F)(F)O3)S1`, for which the activation is 27.2% (inactive).

`N/C(=N\N=C\c1ccc(Cl)cc1)N/N=C/c1ccc(Cl)cc1`: the activation was 0% (inactive).

Turning to `CCCCCCCCOc1ccc(C(=O)c2ccccc2)c(O)c1`, the activation was -2.82% (inactive).

Regarding `Cc1nc2n(c(=O)c1CCN1CCC(C(=O)c3ccc(F)cc3)CC1)CCS2`, the activation was 23.2% (inactive).

As for `COc1ccc(/C(C)=C/C(=O)O)c(OC)c1`, the activation was -10.7% (inactive).

As to `C[C@@H](O)[C@H](N)C(=O)O`, the activation was -18.4% (inactive).

`NS(=O)(=O)c1cc2c(cc1C(F)(F)F)NCNS2(=O)=O`: the activation is 6.21% (inactive).

Regarding `NC(=O)NS(=O)(=O)c1ccc(N)cc1`, the activation was 7.53% (inactive).

As for `O=C(O)C1CCC1`, the activation is -6.69% (inactive).

Turning to `CO[C@H]1/C=C\O[C@@]2(C)Oc3c(C)c(O)c4c(O)c(c(C=NN5CCN(C6CCCC6)CC5)c(O)c4c3C2=O)NC(=O)C(C)=CC=C[C@H](C)[C@H](O)[C@@H](C)[C@@H](O)[C@@H](C)[C@H](OC(C)=O)[C@H]1C`, the Potency was 24.3 µM (active).

Turning to `O=C(/C=C/c1ccccc1)OCc1ccccc1`, the activation is -23.2% (inactive).

With `COc1cc2c(NC3CCN(C)CC3)nc(N3CCCN(C)CC3)nc2cc1OCc1ccccc1`, the activation was 30.2% (inactive).
